In all, about 5,500 compounds went through this assay and about 2,000 (36%) were called active. Roughly 18% stayed inconclusive and do not appear here. Rule as the data show it: active = normalized growth mostly below about 0.91 (no sharp cut-off); inconclusive = no clear call, values can overlap the other calls; inactive = mostly above about 0.92. The list shows a part of the results.
Assay: chemical genetic growth profiling, strain panel (AID 1159580);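 also: tested at 20 µM; growth read once vehicle control cultures reached saturation at 30 °C; 1 = growth at the plate median or of vehicle wells; lower values mean less growth of the strain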
Settings: growth OD
[1] = S. cerevisiae deletion strains, locus YDL101C, strain DUN1, hits give low values
[2] = S. cerevisiae deletion strains, locus YHR030C, strain SLT2, hits give low values
[3] = S. cerevisiae deletion strains, locus YJL095W, strain BCK1, hits give low values
[4] = S. cerevisiae deletion strains, locus YOR061W, strain CKA2, hits give low values

Measured: normalized growth

Nc1nc2ncc(C(=O)O)nc2c(=O)[nH]1
inactive: S. cerevisiae deletion strains, locus YAL013W, strain DEP1, hits give low values 1.01 | S. cerevisiae deletion strains, locus YBR021W, strain FUR4, hits give low values 1 | S. cerevisiae deletion strains, locus YBR229C, strain ROT2, hits give low values 1.01 | S. cerevisiae deletion strains, locus YCL029C, strain bik1, hits give low values 1.03 | S. cerevisiae deletion strains, locus YDL035C, strain GPR1, hits give low values 1 | S. cerevisiae deletion strains, locus YDL074C, strain BRE1, hits give low values 1.01 | [1] 1.01 | S. cerevisiae deletion strains, locus YDL134C, strain PPH21, hits give low values 1.01 | S. cerevisiae deletion strains, locus YDL185W, strain tfp1, hits give low values 1.04 | S. cerevisiae deletion strains, locus YDL192W, strain arf1, hits give low values 1.03 | S. cerevisiae deletion strains, locus YDR101C, strain arx1, hits give low values 1.03 | S. cerevisiae deletion strains, locus YDR162C, strain NBP2, hits give low values 1.03 | S. cerevisiae deletion strains, locus YDR318W, strain mcm21, hits give low values 1.02 | S. cerevisiae deletion strains, locus YDR388W, hits give low values 1.02 | S. cerevisiae deletion strains, locus YDR502C, strain sam2, hits give low values 1.04 | S. cerevisiae deletion strains, locus YEL061C, strain CIN8, hits give low values 1.01 | S. cerevisiae deletion strains, locus YER110C, hits give low values 1.05 | S. cerevisiae deletion strains, locus YER155C, strain BEM2, hits give low values 1.01 | S. cerevisiae deletion strains, locus YER167W, strain BCK2, hits give low values 1.01 | S. cerevisiae deletion strains, locus YGL078C, strain dbp3, hits give low values 1.03 | S. cerevisiae deletion strains, locus YGL086W, strain mad1, hits give low values 1 | S. cerevisiae deletion strains, locus YGL248W, strain PDE1, hits give low values 1.02 | S. cerevisiae deletion strains, locus YGR078C, strain PAC10, hits give low values 1.01 | S. cerevisiae deletion strains, locus YGR135W, strain pre9, hits give low values 1.01 | S. cerevisiae deletion strains, locus YGR252W, strain gcn5, hits give low values 1.07 | [2] 1.01 | S. cerevisiae deletion strains, locus YHR079C, strain IRE1 (second series), hits give low values 1.05 | S. cerevisiae deletion strains, locus YHR094C, strain hxt1, hits give low values 1.04 | S. cerevisiae deletion strains, locus YHR129C, strain ARP1, hits give low values 1.01 | S. cerevisiae deletion strains, locus YHR200W, strain rpn10, hits give low values 1 | S. cerevisiae deletion strains, locus YIL066C, strain RNR3, hits give low values 1.02 | S. cerevisiae deletion strains, locus YIL073C, strain SPO22, hits give low values 1.1 | S. cerevisiae deletion strains, locus YIL125W, strain kgd1, hits give low values 1.03 | S. cerevisiae deletion strains, locus YIR030C, strain dcg1, hits give low values 1.04 | [3] 1.01 | S. cerevisiae deletion strains, locus YJL134W, strain LCB3, hits give low values 1.01 | S. cerevisiae deletion strains, locus YJL168C, strain set2, hits give low values 1.05 | S. cerevisiae deletion strains, locus YJL187C, strain SWE1 (second series), hits give low values 1.01 | S. cerevisiae deletion strains, locus YJR043C, strain POL32, hits give low values 0.997 | S. cerevisiae deletion strains, locus YKL009W, strain mrt4, hits give low values 1.02 | S. cerevisiae deletion strains, locus YKL068W, hits give low values 1.03 | S. cerevisiae deletion strains, locus YKL085W, strain MDH1 (second series), hits give low values 1.01 | S. cerevisiae deletion strains, locus YKL085W, strain MDH1, hits give low values 1.01 | S. cerevisiae deletion strains, locus YKR001C, strain vps1, hits give low values 1.02 | S. cerevisiae deletion strains, locus YLR039C, strain RIC1, hits give low values 1.03 | S. cerevisiae deletion strains, locus YLR058C, strain SHM2, hits give low values 1.01 | S. cerevisiae deletion strains, locus YLR102C, strain apc9, hits give low values 1.04 | S. cerevisiae deletion strains, locus YLR262C, strain YPT6, hits give low values 1.03 | S. cerevisiae deletion strains, locus YLR268W, strain sec22, hits give low values 1.04 | S. cerevisiae deletion strains, locus YLR330W, strain CHS5, hits give low values 1.01 | S. cerevisiae deletion strains, locus YLR342W, strain FKS1 (second series), hits give low values 0.998 | S. cerevisiae deletion strains, locus YLR371W, strain rom2, hits give low values 1.06 | S. cerevisiae deletion strains, locus YLR418C, strain cdc73, hits give low values 1.03 | S. cerevisiae deletion strains, locus YML016C, strain PPZ1, hits give low values 1.01 | S. cerevisiae deletion strains, locus YML032C, strain rad52, hits give low values 1.02 | S. cerevisiae deletion strains, locus YML124C, strain tub3, hits give low values 1.02 | S. cerevisiae deletion strains, locus YMR078C, strain ctf18, hits give low values 1.05 | S. cerevisiae deletion strains, locus YMR223W, strain ubp8, hits give low values 1.03 | S. cerevisiae deletion strains, locus YMR307W, strain GAS1, hits give low values 1.01 | S. cerevisiae deletion strains, locus YNL067W, strain RPL9B, hits give low values 1.01 | S. cerevisiae deletion strains, locus YNL153C, strain GIM3, hits give low values 1.01 | S. cerevisiae deletion strains, locus YNL233W, strain BNI4, hits give low values 1 | S. cerevisiae deletion strains, locus YNL250W, strain rad50, hits give low values 1.03 | S. cerevisiae deletion strains, locus YNL271C, strain bni1, hits give low values 1.03 | S. cerevisiae deletion strains, locus YNL298W, strain CLA4, hits give low values 1.04 | S. cerevisiae deletion strains, locus YNL307C, strain MCK1, hits give low values 1.06 | S. cerevisiae deletion strains, locus YNL322C, strain KRE1, hits give low values 1.01 | S. cerevisiae deletion strains, locus YNR052C, strain pop2, hits give low values 1.03 | S. cerevisiae deletion strains, locus YOL012C, strain htz1 1.02 | S. cerevisiae deletion strains, locus YOL147C, strain pex11, hits give low values 1.04 | [4] 1.02 | S. cerevisiae deletion strains, locus YOR069W, strain VPS5, hits give low values 1.01 | S. cerevisiae deletion strains, locus YOR136W, strain idh2, hits give low values 1.04 | S. cerevisiae deletion strains, locus YOR144C, strain elg1, hits give low values 1.03 | S. cerevisiae deletion strains, locus YOR184W, strain ser1, hits give low values 1.04 | S. cerevisiae deletion strains, locus YOR316C, strain cot1, hits give low values 1.06 | S. cerevisiae deletion strains, locus YPL055C, strain LGE1, hits give low values 1.01 | S. cerevisiae deletion strains, locus YPR119W, strain clb2, hits give low values 1.03 | S. cerevisiae deletion strains, locus YPR141C, strain kar3, hits give low values 1.02 | S. cerevisiae deletion strains, locus YPR163C, strain tif3, hits give low values 1.05 | S. cerevisiae deletion strains, locus YPR167C, strain met16, hits give low values 1.06 | S. cerevisiae deletion strains, strain wtn01, hits give low values 1.02 | S. cerevisiae strains, strain wild type, hits give low values 1.01

CCOC(=O)C1=C(N)OC2=C(C(=O)CC(C)(C)C2)C1c1ccc(Cl)cc1Cl (centres undefined)
active: [2] 0.804
inactive: S. cerevisiae deletion strains, locus YAR019C, strain CDC15, hits give low values 0.984 | S. cerevisiae deletion strains, locus YBL105C, strain PKC1, hits give low values 0.982 | S. cerevisiae deletion strains, locus YBR135W, strain CKS1, hits give low values 0.978 | S. cerevisiae deletion strains, locus YBR136W, strain MEC1, hits give low values 0.981 | S. cerevisiae deletion strains, locus YBR160W, strain CDC28, hits give low values 0.964 | S. cerevisiae deletion strains, locus YDL017W, strain CDC7, hits give low values 0.978 | S. cerevisiae deletion strains, locus YDL028C, strain MPS1, hits give low values 0.98 | [1] 0.966 | S. cerevisiae deletion strains, locus YDL108W, strain KIN28, hits give low values 0.978 | S. cerevisiae deletion strains, locus YDL132W, strain cdc53, hits give low values 0.975 | S. cerevisiae deletion strains, locus YDL214C, strain PRR2, hits give low values 0.968 | S. cerevisiae deletion strains, locus YDR052C, strain DBF4, hits give low values 0.979 | S. cerevisiae deletion strains, locus YDR054C, strain cdc34, hits give low values 0.965 | S. cerevisiae deletion strains, locus YDR226W, strain ADK1, hits give low values 0.978 | S. cerevisiae deletion strains, locus YDR477W, strain SNF1, hits give low values 0.95 | S. cerevisiae deletion strains, locus YER123W, strain YCK3, hits give low values 0.927 | S. cerevisiae deletion strains, locus YER133W, strain GLC7, hits give low values 0.959 | S. cerevisiae deletion strains, locus YFL009W, strain cdc4, hits give low values 0.974 | S. cerevisiae deletion strains, locus YFL029C, strain CAK1, hits give low values 0.981 | S. cerevisiae deletion strains, locus YFR003C, strain YPI1, hits give low values 0.982 | S. cerevisiae deletion strains, locus YFR019W, strain FAB1, hits give low values 0.956 | S. cerevisiae deletion strains, locus YFR028C, strain CDC14, hits give low values 0.976 | S. cerevisiae deletion strains, locus YGR040W, strain KSS1, hits give low values 0.954 | S. cerevisiae deletion strains, locus YGR052W, strain FMP48, hits give low values 1.08 | S. cerevisiae deletion strains, locus YGR092W, strain DBF2, hits give low values 0.973 | S. cerevisiae deletion strains, locus YHR079C, strain IRE1, hits give low values 0.943 | S. cerevisiae deletion strains, locus YHR082C, strain KSP1, hits give low values 1.01 | S. cerevisiae deletion strains, locus YHR205W, strain SCH9, hits give low values 0.953 | S. cerevisiae deletion strains, locus YIL147C, strain SLN1, hits give low values 0.984 | [3] 0.904 | S. cerevisiae deletion strains, locus YJL128C, strain PBS2, hits give low values 0.975 | S. cerevisiae deletion strains, locus YJL157C, strain FAR1, hits give low values 0.976 | S. cerevisiae deletion strains, locus YJR016C, strain ILV3, hits give low values 0.99 | S. cerevisiae deletion strains, locus YJR066W, strain TOR1 (second series), hits give low values 0.95 | S. cerevisiae deletion strains, locus YJR066W, strain TOR1, hits give low values 0.947 | S. cerevisiae deletion strains, locus YKL048C, strain ELM1, hits give low values 0.948 | S. cerevisiae deletion strains, locus YKL067W, strain YNK1, hits give low values 0.959 | S. cerevisiae deletion strains, locus YKL101W, strain HSL1, hits give low values 0.963 | S. cerevisiae deletion strains, locus YKL193C, strain SDS22, hits give low values 0.973 | S. cerevisiae deletion strains, locus YKL203C, strain TOR2, hits give low values 1 | S. cerevisiae deletion strains, locus YLR113W, strain HOG1, hits give low values 0.934 | S. cerevisiae deletion strains, locus YLR133W, strain CKI1, hits give low values 0.961 | S. cerevisiae deletion strains, locus YLR403W, strain SFP1, hits give low values 0.964 | S. cerevisiae deletion strains, locus YML070W, strain DAK1, hits give low values 0.944 | S. cerevisiae deletion strains, locus YMR001C, strain CDC5, hits give low values 0.984 | S. cerevisiae deletion strains, locus YMR205C, strain PFK2 (second series), hits give low values 0.976 | S. cerevisiae deletion strains, locus YMR277W, strain FCP1, hits give low values 0.98 | S. cerevisiae deletion strains, locus YNL006W, strain LST8, hits give low values 0.987 | S. cerevisiae deletion strains, locus YNL020C, strain ARK1, hits give low values 0.95 | S. cerevisiae deletion strains, locus YNL161W, strain CBK1, hits give low values 0.983 | S. cerevisiae deletion strains, locus YNL183C, strain NPR1, hits give low values 0.934 | S. cerevisiae deletion strains, locus YNL207W, strain RIO2, hits give low values 0.989 | S. cerevisiae deletion strains, locus YNL222W, strain SSU72, hits give low values 0.977 | S. cerevisiae deletion strains, locus YNL307C, strain MCK1 (second series), hits give low values 0.947 | S. cerevisiae deletion strains, locus YOL078W, strain AVO1, hits give low values 0.979 | S. cerevisiae deletion strains, locus YOL136C, strain PFK27, hits give low values 0.952 | [4] 0.958 | S. cerevisiae deletion strains, locus YOR119C, strain RIO1, hits give low values 1.06 | S. cerevisiae deletion strains, locus YOR231W, strain MKK1, hits give low values 0.953 | S. cerevisiae deletion strains, locus YOR329C, strain SCD5, hits give low values 0.976 | S. cerevisiae deletion strains, locus YPL031C, strain PHO85, hits give low values 0.948 | S. cerevisiae deletion strains, locus YPL153C, strain RAD53, hits give low values 0.952 | S. cerevisiae deletion strains, locus YPL204W, strain HRR25, hits give low values 0.933 | S. cerevisiae deletion strains, locus YPL209C, strain IPL1, hits give low values 0.966 | S. cerevisiae deletion strains, locus YPL256C, strain CLN2, hits give low values 0.876 | S. cerevisiae deletion strains, locus YPR025C, strain CCL1, hits give low values 0.979 | S. cerevisiae deletion strains, locus YPR106W, strain ISR1, hits give low values 0.979 | S. cerevisiae deletion strains, locus YPR111W, strain DBF20, hits give low values 0.964 | S. cerevisiae deletion strains, strain NNK1, hits give low values 0.973 | S. cerevisiae deletion strains, strain TSCII, hits give low values 0.982

— PubChem BioAssay AID1159580 (chemical genetic matrix, 2015)
